According to the supplement of paper PMC10849652:
Targets with a hit are over-represented here; the source holds about 7,900 in all. About 0.6% of all pairs of compound and target were hits.

Compound: Cc1sc2c(c1C)C(c1ccc(Cl)cc1)=N[C@@H](CC(=O)OC(C)(C)C)c1nnc(C)n1-2
Assay: log2 fold change, soluble protein after heating vs DMSO (PISA); higher = thermal stabilisation; K562 cells, 10 uM, 30 min; active = over 0.2 and 3.5 SD of the protein, either way, in both replicates (recomputed)
Procedure, shortened: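 For each measurement, 10 μM compound was applied for 30 min to K562 cells at 2×10^6 cells/mL. Aliquots were heated for 3 min across 48°C-58°C, pooled, and extracted in PBS with 0.5% NP-40 at 4°C; the supernatant after 21,000xg for 90 min was soluble protein. This was quantified by TMTpro 16plex LC-MS/MS with channel sums equalised, and thermal stability was reported relative to control samples from duplicates, on a log2 fold-change scale.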

Chain of UniProt Q13422 (Q13422 whole entry, looked up): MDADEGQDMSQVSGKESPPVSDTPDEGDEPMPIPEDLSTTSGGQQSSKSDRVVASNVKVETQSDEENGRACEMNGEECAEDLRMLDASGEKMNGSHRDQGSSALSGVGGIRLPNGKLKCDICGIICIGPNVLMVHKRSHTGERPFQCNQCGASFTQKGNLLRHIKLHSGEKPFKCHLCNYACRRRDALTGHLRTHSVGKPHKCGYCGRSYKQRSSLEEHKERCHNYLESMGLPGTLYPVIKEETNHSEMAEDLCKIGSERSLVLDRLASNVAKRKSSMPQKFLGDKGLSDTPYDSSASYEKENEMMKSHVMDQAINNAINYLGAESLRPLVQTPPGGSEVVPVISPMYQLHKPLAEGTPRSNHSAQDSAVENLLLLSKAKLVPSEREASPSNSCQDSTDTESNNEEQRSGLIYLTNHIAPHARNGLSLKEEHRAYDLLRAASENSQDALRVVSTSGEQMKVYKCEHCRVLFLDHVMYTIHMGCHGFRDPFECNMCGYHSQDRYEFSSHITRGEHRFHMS
Chain of UniProt Q8IVT5 (Q8IVT5 whole entry, looked up): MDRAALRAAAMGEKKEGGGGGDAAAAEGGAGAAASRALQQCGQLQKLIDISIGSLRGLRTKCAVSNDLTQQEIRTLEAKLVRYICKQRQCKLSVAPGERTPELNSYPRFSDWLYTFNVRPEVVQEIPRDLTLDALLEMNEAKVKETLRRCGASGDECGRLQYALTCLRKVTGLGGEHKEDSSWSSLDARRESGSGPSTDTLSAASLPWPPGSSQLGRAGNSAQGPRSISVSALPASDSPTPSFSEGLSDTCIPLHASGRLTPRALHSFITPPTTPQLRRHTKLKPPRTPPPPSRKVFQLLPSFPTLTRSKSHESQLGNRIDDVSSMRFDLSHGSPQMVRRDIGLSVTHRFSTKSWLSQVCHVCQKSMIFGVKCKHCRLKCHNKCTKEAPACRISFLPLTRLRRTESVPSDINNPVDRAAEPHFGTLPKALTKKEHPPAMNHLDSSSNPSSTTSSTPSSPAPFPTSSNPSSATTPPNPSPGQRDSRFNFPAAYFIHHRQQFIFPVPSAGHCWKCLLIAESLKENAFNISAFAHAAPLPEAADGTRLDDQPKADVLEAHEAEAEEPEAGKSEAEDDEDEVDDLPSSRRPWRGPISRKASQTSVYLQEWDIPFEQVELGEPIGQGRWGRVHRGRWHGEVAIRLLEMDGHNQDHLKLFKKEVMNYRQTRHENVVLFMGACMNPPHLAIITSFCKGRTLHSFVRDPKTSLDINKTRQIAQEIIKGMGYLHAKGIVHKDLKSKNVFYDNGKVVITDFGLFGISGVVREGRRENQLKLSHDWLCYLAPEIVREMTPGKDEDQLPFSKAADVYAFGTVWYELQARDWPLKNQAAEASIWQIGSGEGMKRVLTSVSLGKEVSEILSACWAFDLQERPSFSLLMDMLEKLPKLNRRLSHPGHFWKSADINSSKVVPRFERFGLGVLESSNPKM
Chain of UniProt P50748 (P50748 whole entry, looked up): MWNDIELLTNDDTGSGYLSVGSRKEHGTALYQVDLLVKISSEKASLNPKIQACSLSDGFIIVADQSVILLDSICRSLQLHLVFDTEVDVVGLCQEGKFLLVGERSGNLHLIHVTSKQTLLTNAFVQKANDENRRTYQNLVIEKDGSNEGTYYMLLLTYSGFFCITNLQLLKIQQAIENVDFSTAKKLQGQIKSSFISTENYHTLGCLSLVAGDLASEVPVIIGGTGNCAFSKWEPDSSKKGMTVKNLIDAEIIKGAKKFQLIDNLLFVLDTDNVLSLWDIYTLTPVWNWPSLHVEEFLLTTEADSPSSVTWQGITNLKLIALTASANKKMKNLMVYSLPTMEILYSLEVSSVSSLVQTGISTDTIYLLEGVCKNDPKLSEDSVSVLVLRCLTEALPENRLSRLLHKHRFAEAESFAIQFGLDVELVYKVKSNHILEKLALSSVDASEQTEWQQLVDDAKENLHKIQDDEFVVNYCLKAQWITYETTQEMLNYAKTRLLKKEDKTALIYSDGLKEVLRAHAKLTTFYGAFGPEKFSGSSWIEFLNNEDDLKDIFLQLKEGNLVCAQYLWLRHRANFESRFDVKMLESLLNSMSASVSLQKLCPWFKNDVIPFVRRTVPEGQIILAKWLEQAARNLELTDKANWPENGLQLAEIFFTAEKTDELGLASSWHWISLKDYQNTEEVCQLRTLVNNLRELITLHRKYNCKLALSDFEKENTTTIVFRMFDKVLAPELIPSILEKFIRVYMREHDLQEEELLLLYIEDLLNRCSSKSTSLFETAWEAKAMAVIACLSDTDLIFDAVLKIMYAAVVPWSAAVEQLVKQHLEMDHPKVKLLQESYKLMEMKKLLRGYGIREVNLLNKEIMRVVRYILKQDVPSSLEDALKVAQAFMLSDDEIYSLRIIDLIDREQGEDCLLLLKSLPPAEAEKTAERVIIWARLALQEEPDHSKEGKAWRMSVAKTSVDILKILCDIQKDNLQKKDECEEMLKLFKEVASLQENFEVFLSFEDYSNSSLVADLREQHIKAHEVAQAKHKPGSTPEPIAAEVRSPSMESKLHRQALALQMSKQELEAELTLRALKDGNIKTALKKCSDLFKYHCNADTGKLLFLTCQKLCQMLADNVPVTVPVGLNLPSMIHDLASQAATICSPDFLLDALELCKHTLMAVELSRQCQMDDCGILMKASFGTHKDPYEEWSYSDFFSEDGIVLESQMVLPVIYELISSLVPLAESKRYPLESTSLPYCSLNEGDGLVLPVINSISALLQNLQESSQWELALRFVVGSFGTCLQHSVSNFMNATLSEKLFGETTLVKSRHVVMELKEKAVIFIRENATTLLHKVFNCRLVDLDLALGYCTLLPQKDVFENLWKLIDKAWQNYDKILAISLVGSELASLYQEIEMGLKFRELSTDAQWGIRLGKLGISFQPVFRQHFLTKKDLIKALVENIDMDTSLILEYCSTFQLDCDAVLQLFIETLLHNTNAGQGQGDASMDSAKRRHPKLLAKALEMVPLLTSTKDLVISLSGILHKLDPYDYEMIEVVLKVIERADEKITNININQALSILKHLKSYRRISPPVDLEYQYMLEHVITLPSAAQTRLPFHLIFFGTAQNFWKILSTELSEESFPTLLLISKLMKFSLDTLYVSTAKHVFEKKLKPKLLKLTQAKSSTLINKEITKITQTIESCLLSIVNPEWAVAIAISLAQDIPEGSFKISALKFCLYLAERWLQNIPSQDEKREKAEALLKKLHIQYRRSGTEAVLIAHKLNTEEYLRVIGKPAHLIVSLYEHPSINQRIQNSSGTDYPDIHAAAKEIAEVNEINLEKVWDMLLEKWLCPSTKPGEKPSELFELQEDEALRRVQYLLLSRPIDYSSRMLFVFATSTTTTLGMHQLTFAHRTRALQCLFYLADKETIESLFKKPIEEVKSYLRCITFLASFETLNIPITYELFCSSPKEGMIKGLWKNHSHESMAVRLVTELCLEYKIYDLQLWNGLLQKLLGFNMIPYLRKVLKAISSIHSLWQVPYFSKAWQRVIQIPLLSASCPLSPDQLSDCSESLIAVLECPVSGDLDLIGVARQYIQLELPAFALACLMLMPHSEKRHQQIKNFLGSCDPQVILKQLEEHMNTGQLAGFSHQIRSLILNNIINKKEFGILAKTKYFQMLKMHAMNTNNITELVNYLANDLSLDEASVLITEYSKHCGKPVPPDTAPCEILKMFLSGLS
Chain of UniProt Q86UP2 (Q86UP2 whole entry, looked up): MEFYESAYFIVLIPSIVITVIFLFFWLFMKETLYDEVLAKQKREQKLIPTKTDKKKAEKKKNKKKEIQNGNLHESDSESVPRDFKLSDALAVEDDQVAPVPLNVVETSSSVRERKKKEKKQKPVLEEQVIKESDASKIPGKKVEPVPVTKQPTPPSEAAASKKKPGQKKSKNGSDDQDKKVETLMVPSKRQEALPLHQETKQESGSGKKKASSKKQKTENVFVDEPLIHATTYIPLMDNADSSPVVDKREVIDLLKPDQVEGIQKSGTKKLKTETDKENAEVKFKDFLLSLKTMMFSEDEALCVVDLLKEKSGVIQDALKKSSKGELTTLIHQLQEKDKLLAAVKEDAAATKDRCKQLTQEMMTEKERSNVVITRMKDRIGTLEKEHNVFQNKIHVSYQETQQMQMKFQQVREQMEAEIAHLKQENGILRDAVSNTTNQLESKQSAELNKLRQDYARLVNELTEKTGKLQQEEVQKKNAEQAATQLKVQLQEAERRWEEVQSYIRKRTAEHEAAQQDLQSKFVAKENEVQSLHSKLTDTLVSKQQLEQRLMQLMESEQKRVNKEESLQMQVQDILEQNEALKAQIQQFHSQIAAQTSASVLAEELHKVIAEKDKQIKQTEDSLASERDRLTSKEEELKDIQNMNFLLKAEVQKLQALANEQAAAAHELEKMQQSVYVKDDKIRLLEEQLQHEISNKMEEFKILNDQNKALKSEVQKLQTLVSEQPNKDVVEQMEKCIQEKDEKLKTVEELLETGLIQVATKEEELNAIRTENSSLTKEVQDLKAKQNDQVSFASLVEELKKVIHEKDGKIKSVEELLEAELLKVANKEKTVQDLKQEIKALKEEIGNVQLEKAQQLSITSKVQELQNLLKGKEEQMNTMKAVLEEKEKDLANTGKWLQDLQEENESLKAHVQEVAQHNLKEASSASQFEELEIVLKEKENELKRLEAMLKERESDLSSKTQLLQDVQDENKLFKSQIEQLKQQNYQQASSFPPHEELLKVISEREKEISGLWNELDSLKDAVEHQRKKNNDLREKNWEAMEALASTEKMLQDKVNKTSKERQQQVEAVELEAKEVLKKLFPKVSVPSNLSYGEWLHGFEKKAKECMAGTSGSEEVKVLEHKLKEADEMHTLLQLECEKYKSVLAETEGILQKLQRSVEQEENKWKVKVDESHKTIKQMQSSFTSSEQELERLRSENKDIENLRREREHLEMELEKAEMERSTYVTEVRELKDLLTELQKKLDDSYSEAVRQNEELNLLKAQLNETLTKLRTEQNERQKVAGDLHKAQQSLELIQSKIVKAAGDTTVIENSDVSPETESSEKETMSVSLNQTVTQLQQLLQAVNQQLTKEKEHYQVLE

Target | log2 fold change
LAMP2 isoform 2 (UniProt P13473) | 0.052 (inactive)
MIER1 isoform 12 (UniProt Q8N108) | 0.016 (inactive)
MAPK8 isoform 3 (UniProt P45983) | 0.061 (inactive)
LUC7L3 (UniProt O95232) | 0.021 (inactive)
MFSD5 isoform 2 (UniProt Q6N075) | -0.049 (inactive)
IKZF1 isoform 2 (UniProt Q13422) | -0.026 (inactive)
KPNA1 (UniProt P52294) | -0.003 (inactive)
MARCKSL1 (UniProt P49006) | -0.008 (inactive)
MAP4 (UniProt P27816) | 0.003 (inactive)
KNTC1 (UniProt P50748) | -0.011 (inactive)
LENG8 (UniProt Q96PV6) | -0.028 (inactive)
KTN1 (UniProt Q86UP2) | 0.036 (inactive)
JMJD6 isoform 3 (UniProt Q6NYC1) | 0.006 (inactive)
LARP1 (UniProt Q6PKG0) | 0.151 (inactive)
LRBA (UniProt P50851) | 0 (inactive)
KCT2 (UniProt Q8NC54) | -0.014 (inactive)

Target | log2 fold change
IK (UniProt Q13123) | 0.041 (inactive)
MED1 (UniProt Q15648) | 0.079 (inactive)
LMNA (UniProt P02545) | -0.017 (inactive)
LUZP1 (UniProt Q86V48) | -0.217 (inactive)
LRRFIP1 (UniProt Q32MZ4) | 0.023 (inactive)
INPP1 (UniProt P49441) | -0.002 (inactive)
KSR1 (UniProt Q8IVT5) | 0.044 (inactive)
LEO1 (UniProt Q8WVC0) | -0.016 (inactive)
LIAS (UniProt O43766) | 0.049 (inactive)
MAPKAPK5 (UniProt Q8IW41) | -0.069 (inactive)
LMBR1 isoform 3 (UniProt Q8WVP7) | -0.349 (inactive)
KCTD2 (UniProt Q14681) | 0.195 (inactive)
MFSD11 (UniProt O43934) | -0.03 (inactive)
ITM2B (UniProt Q9Y287) | -0.028 (inactive)
IRF3 (UniProt Q14653) | -0.007 (inactive)
